Laboratory results published in PubChem BioAssay (EPA / NIEHS).
Where “and” joins values, the source holds several entries; their conditions need not be identical. Equal entries are not always repeated. Inconclusive results are not listed. Some compounds were tested as several samples or in several runs, with calls that do not always agree. Calls of active or inactive are those of the source. How the source made its calls, unless noted: active means hit-call score of the fitted dose curve at least 0.9, where 1 is the maximum; inconclusive means response in the unintended direction; inactive means score below 0.9.

What was measured:
[1] = target: Estrogen receptor beta (Homo sapiens) (UniProt Q92731); assay: OT_ER_ERbERb_1440: Odyssey Thera (OT) 24-hour HEK293T Protein-Complementation Assay for Estrogen Receptor-beta/-beta Homodimer (AID 2283380);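 further: scored as signal increase over DMSO baseline for both agonists and antagonists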
Sequence of Estrogen receptor beta (Homo sapiens) (Q92731 whole entry, looked up, the tested form may be a part): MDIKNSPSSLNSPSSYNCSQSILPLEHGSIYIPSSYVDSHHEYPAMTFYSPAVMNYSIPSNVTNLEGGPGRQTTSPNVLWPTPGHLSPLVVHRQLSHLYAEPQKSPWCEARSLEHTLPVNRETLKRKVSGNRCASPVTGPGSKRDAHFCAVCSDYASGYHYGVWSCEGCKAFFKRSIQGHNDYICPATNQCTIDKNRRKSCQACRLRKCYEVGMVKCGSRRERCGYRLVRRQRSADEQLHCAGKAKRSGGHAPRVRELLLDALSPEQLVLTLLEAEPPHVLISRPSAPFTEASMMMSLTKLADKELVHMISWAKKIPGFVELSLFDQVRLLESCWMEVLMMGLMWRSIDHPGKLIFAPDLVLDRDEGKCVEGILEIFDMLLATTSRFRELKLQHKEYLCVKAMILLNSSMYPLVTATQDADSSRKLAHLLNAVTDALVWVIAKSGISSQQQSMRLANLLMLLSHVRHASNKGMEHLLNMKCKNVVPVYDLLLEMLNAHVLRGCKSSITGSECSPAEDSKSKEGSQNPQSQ
How it was run: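 HEK293T cells stably expressing ER beta LBD (aa 310-547) homodimer fragment-complementation reporter, dosed 24 h. Cells formaldehyde-fixed, Draq5-stained; gain in nuclear (agonist) or nuclear plus cytoplasmic (antagonist) fluorescence versus DMSO read by laser scanning cytometry.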

[2] = target: Estrogen receptor (Homo sapiens) (UniProt P03372); assay: OT_ERa_GFPERaERE_0480: Odyssey Thera (OT) 8-hour HeLa Transcription Induction Assay for Estrogen Receptor (AID 2283381; active means hit-call score of the fitted dose curve at least 0.9, where 1 is the maximum; inactive means score below 0.9)
Sequence of Estrogen receptor (Homo sapiens) (P03372 whole entry, looked up): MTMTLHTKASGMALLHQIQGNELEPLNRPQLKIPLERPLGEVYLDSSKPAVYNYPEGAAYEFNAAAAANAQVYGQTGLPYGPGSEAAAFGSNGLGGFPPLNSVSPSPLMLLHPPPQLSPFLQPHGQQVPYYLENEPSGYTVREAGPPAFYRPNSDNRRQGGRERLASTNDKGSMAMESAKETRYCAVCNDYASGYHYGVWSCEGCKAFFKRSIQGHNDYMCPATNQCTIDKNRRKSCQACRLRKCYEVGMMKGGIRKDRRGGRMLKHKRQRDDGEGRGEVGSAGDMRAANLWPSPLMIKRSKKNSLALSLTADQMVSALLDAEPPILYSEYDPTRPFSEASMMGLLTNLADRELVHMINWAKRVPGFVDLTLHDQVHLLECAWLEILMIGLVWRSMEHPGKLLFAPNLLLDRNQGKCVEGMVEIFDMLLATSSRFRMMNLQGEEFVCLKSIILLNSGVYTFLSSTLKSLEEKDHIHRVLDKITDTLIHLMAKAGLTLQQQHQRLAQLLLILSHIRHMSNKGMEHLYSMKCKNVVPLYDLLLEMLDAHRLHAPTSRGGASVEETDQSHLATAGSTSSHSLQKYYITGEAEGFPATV
How it was run: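 An 8 h HeLa transcription-induction format with a GFP reporter under ERE control, read by fluorescence microscopy; single endpoint fitted positively with DMSO as baseline.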

[3] = target: Estrogen receptor (Homo sapiens) (UniProt P03372); assay: OT_ERa_GFPERaERE_0120: Odyssey Thera (OT) 2-hour HeLa Transcription Induction Assay for Estrogen Receptor (AID 2283382)
How it was run: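 Two-hour compound treatment of HeLa cells preceded microscopy imaging of an inducible fluorescent reporter. Image-based quantification gave one endpoint, analysed for signal increase relative to DMSO controls.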

[4] = target: Bile acid receptor (Homo sapiens) (UniProt Q96RI1); assay: OT_FXR_FXRSRC1_0480: Odyssey Thera (OT) 8-hour HEK293T Protein-Complementation Assay for Farnesoid X receptor/SRC-1 Co-activator (AID 2283383)
Sequence of Bile acid receptor (Homo sapiens) (Q96RI1 whole entry, looked up): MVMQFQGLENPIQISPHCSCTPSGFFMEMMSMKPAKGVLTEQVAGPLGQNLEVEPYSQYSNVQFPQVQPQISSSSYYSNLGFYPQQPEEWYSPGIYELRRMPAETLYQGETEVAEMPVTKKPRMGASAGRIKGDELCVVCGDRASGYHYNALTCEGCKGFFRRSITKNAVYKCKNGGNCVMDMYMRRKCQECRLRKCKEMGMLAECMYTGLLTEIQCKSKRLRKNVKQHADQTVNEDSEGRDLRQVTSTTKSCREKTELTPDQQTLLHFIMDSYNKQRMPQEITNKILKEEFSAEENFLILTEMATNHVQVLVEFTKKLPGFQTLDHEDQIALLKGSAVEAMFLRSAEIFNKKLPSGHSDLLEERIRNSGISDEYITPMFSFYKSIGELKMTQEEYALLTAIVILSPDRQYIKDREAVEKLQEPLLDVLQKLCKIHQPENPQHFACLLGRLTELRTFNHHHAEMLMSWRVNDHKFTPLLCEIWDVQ
How it was run: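 Readings were taken 8 h after dosing HEK293T cells in a split-reporter complementation format pairing FXR with SRC-1. Increased fluorescence relative to DMSO-treated wells defined activity.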

[5] = target: Retinoic acid receptor RXR-alpha (Homo sapiens) (UniProt P19793); assay: OT_NURR1_NURR1RXRa_1440: Odyssey Thera (OT) 24-hour HEK293T Protein Complementation Assay for Nurr1/retinoid X receptor (RXR) (AID 2283386)
Sequence of Retinoic acid receptor RXR-alpha (Homo sapiens) (P19793 whole entry, looked up, the tested form may be a part): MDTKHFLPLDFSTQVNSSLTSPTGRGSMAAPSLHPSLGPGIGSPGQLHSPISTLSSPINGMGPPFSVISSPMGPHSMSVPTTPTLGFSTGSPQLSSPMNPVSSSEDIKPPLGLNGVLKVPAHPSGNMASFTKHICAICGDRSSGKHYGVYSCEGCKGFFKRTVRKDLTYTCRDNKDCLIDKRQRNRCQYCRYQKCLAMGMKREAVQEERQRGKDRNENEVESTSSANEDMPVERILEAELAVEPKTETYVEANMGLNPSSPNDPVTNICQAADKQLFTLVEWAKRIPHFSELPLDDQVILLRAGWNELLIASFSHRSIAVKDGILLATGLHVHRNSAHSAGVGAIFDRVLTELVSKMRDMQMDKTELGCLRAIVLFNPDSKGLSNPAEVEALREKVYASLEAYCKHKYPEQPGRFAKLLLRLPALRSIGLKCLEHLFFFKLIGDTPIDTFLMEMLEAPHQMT
How it was run: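 Cell-based binding reporter: HEK293T cells, 24 h exposure, fluorescence-detected fragment complementation, DMSO as baseline.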

[6] = target: Peroxisome proliferator-activated receptor gamma (Homo sapiens) (UniProt P37231); assay: OT_PPARg_PPARgSRC1_0480: Odyssey Thera (OT) 8-hour Protein-Complementation Assay for Peroxisome Proliferator-activated Receptor Gamma / SRC-1 Co-activator (AID 2283387);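 further: nuclear to cytoplasmic split Venus YFP fluorescence ratio reporting PPARg SRC-1 interaction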
Sequence of Peroxisome proliferator-activated receptor gamma (Homo sapiens) (P37231 whole entry, looked up, the tested form may be a part): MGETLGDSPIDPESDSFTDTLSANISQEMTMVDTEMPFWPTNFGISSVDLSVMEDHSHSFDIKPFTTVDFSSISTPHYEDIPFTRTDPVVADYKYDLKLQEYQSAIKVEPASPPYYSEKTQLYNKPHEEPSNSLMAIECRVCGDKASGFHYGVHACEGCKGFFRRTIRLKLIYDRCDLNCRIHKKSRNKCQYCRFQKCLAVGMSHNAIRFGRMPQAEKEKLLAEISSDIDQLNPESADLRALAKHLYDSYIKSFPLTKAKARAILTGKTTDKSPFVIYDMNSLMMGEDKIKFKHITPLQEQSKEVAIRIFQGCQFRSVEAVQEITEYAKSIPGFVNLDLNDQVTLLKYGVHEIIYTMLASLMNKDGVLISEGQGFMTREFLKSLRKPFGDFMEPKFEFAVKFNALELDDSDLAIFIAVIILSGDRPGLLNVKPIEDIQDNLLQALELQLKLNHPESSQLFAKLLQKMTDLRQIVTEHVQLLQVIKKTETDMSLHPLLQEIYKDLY
How it was run: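 Split-YFP (IFP1/IFP2) PPARg/SRC-1 reporter, HEK293T, 37 °C, 5% CO2; 8 h compound; formaldehyde fix + Draq5; high-content imaging, N/C ratio, ≥350 cells/image, positive direction vs DMSO.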

[7] = target: Peroxisome proliferator-activated receptor gamma (Homo sapiens) (UniProt P37231); assay: OT_PPARg_PPARgSRC1_1440: Odyssey Thera (OT) 24-hour Protein-Complementation Assay for Peroxisome Proliferator-activated Receptor Gamma/ SRC-1 Co-activator (AID 2283388);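 further: nuclear to cytoplasmic ratio of reconstituted Venus YFP fluorescence in fixed imaged cells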
How it was run: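 Protein-fragment complementation between PPARg and coactivator SRC-1 was measured by fluorescence imaging in transiently transfected HEK293T cells after 24 h treatment. Signal was quantified as N/C ratio in the 488 nm channel, with DMSO as negative control.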

[8] = CEETOX_H295R_11DCORT: CeeTox H295R High-throughput Steroidogenesis Assay for 11-Deoxycortisol (11DCORT) (AID 2283432; active means hit-call score of the fitted dose curve at least 0.9, where 1 is the maximum; inactive means score below 0.9;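 on AC50: human adrenal H295R cells prestimulated with 10 µM forskolin for 48 h; 11-deoxycortisol secreted into the medium measured by LC-MS/MS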); conditions: actives raise or lower the signal
How it was run: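 Steroidogenesis in human H295R cells: 48 h chemical exposure after forskolin priming, 11-deoxycortisol measured by LC-MS/MS.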

[9] = target: Retinoic acid receptor RXR-alpha (Homo sapiens) (UniProt P19793); assay: OT_NURR1_NURR1RXRa_0480: Odyssey Thera (OT) 8-hour HEK293T Protein Complementation Assay for Nurr1/retinoid X receptor (RXR) (AID 2283385)
How it was run: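 Gain in fluorescent complementation signal over DMSO, measured 8 hours after chemical dosing of human kidney HEK293T cells, indicated enhanced Nurr1–RXRα association.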

[10] = target: Agonist Androgen Response Element (ARE), AR (gene 367) (UniProt P10275); assay: OT_AR_ARELUC_AG_1440: Odyssey Thera (OT) 24-hour CHO-K1 Luciferase Assay for Agonist Androgen Response Element (ARE) (AID 2283379)
Sequence of Agonist Androgen Response Element (ARE), AR (gene 367) (P10275 whole entry, looked up): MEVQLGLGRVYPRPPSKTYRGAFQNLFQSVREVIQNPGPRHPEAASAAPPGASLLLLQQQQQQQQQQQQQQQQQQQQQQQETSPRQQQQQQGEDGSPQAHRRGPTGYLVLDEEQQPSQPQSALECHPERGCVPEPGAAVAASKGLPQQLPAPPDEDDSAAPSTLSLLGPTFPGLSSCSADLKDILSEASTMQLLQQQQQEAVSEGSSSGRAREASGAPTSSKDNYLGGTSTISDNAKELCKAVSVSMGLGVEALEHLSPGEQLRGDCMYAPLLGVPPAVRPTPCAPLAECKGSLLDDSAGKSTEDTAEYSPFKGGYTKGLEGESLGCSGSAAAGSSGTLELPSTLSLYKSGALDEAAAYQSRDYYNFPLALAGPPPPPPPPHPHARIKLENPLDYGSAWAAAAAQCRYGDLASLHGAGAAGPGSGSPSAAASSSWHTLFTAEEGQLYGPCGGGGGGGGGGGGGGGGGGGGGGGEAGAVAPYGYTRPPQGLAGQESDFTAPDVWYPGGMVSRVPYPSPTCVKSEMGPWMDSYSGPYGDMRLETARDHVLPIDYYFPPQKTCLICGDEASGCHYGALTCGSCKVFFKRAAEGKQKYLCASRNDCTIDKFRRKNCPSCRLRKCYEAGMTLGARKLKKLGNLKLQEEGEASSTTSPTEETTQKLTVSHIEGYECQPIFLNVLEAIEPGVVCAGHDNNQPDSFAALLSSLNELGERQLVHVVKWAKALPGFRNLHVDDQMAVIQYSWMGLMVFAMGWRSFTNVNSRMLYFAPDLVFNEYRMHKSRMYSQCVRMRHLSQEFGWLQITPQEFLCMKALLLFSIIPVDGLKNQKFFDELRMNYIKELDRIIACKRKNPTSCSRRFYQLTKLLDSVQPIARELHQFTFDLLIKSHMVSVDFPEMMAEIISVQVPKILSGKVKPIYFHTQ
How it was run: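 Gain-of-signal reporter endpoint: cells (CHO-K1, hamster) are treated 24 h, luciferin/ATP reagent added, and luminescence compared with DMSO baseline.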

Measured: AC50

COc1nn(CSP(=S)(OC)OC)c(=O)s1
not listed: [9] | [10]
inactive: all other assays above

OCCOc1ccccc1
not listed: [8] | [10]
inactive: all other assays above

CCC(C)(C)C(=O)OC1=C(c2ccc(Cl)cc2Cl)C(=O)OC12CCCCC2
inactive: [10] | [1] | [2] | [3] | [9] | [6]
active: [4] 47.5 µM | [5] 33 µM and 70.8 µM | [6] 16 µM | [7] 38.7 µM and 50 µM | [8] 1.11 µM

C[C@H]1[C@H](c2ccc(Cl)cc2)SC(=O)N1C(=O)NC1CCCCC1
not listed: [4] | [9]
inactive: all other assays above

CC1(c2ccc(Oc3ccccc3)cc2)OC(=O)N(Nc2ccccc2)C1=O (centres undefined)
inactive: [1] | [2] | [3] | [6] | [7]
active: [4] 1.94 µM

CCOCN(C(=O)CCl)c1c(C)cccc1CC
active: [9] 654 nM
inactive: [1] | [2] | [3] | [9] | [5] | [6] | [7]

CNC(=O)CSP(=S)(OC)OC
not listed: [4] | [8] | [10]
inactive: all other assays above

CN1CSC(=S)N(C)C1
inactive: [1] | [2] | [3] | [4] | [6] | [7]

C#CCN1C(=O)COc2cc(F)c(N3C(=O)C4=C(CCCC4)C3=O)cc21
not listed: [4]
inactive: all other assays above

CC(C)OC(=O)Nc1cccc(Cl)c1
active: [4] 48.4 µM
not listed: [5] | [8] | [10]
inactive: all other assays above

CCCN(CCC)c1c([N+](=O)[O-])cc(C(F)(F)F)cc1[N+](=O)[O-]
active: [4] 30.7 µM
not listed: [1] | [8]
inactive: all other assays above

O=[N+]([O-])/N=C1\NCCN1Cc1ccc(Cl)nc1
inactive: all assays above

COP(=O)(OC)OC=C(Cl)Cl
not listed: [4] | [8] | [10]
inactive: all other assays above

CC(C)N(C(=O)COc1nnc(C(F)(F)F)s1)c1ccc(F)cc1
not listed: [10]
inactive: all other assays above

Cc1[nH]c(=O)n(C(C)(C)C)c(=O)c1Cl
not listed: [1] | [8]
inactive: all other assays above

CCc1ccc(C(=O)NN(C(=O)c2cc(C)cc(C)c2)C(C)(C)C)cc1
not listed: [10]
inactive: all other assays above

CCC(C)Nc1c([N+](=O)[O-])cc(C(C)(C)C)cc1[N+](=O)[O-] (centres undefined)
inactive: [2] | [5] | [6] | [7]
active: [1] 38.5 µM | [3] 12.2 µM | [9] 84.6 µM and 73.7 µM | [5] 83.6 µM | [8] 74.6 µM

O=C(O)CCCOc1ccc(Cl)cc1Cl
inactive: [10] | [1] | [9] | [5] | [6] | [7]

Oc1ccc(Cl)cc1Cc1ccccc1
inactive: [10] | [9] | [5] | [6] | [7]
active: [1] 12 µM | [8] 77.7 µM

CCOC1Oc2ccc(OS(C)(=O)=O)cc2C1(C)C (centres undefined)
active: [2] 55.4 µM | [3] 53.4 µM
not listed: [4] | [8]
inactive: all other assays above
